The results in this text go back to the supplement of paper PMC7393113.

Counter-ions that a name gives are not always drawn. ± gives the standard deviation of the averaged measurements.

In this assay the test system is iBMDM (immortalised mouse bone-marrow-derived macrophages), LPS-stimulated. Description: mitochondrial superoxide (MitoSOX fluorescence) fold increase over unstimulated control; higher = more LPS-induced mitochondrial ROS (less inhibition). The settings on record: inhibitor concentration: 500 nM; LPS: 100 ng/ml; time after LPS: 4 h. In short, it runs like this: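 Immortalised mouse bone-marrow-derived macrophages were seeded in triplicate in black 96-well plates and moved to phenol-red-free 1% FCS/DMEM for 20 h. They were pretreated 30 min with kinase inhibitors (500 nM), loaded with 1 μM MitoSox for 10 min, then given LPS (100 ng/ml). Fluorescence (excitation/emission 510/580 nm, ClarioStar plate reader) was read every 60 min for 4 h. Mitochondrial superoxide is fold induction over untreated control macrophages, averaged over three replicates.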
In turn, `O=C(Nc1c[nH]nc1-c1nc2ccc(CN3CCOCC3)cc2[nH]1)NC1CC1` registered a mitochondrial superoxide of 1.51 ± 0.036.

The molecule `COc1cc(N2CCC(N(C)C)CC2)ccc1Nc1ncc(Cl)c(Nc2ccccc2P(C)(C)=O)n1` displayed a mitochondrial superoxide of 1.33 ± 0.076.

Molecule `Cc1cn(-c2cc(NC(=O)c3ccc(C)c(Nc4nccc(-c5cccnc5)n4)c3)cc(C(F)(F)F)c2)cn1` [Nilotinib (AMN-107)] yielded a mitochondrial superoxide of 1.65 ± 0.1.

In the case of `COc1ccc(F)c(F)c1C(=O)c1cnc(NC2CCN(S(C)(=O)=O)CC2)nc1N`, the mitochondrial superoxide amounted to 1.8 ± 0.14.

Molecule `Cc1[nH]c(/C=C2\C(=O)Nc3ccccc32)c(C)c1CCC(=O)O` [TSU-68 (SU6668, Orantinib)] displayed a mitochondrial superoxide of 2.16 ± 0.12.

With `CN(C[C@@H]1COCCO1)S(=O)(=O)Nc1ccc2ccc3ncc(-c4cnn(C)c4)cc3c(=O)c2c1`, the mitochondrial superoxide came to 1.76 ± 0.048.

On to `COCCOc1ccc2c(c1)ncn2-c1ccc2cccc(N3CCC(N)CC3)c2n1`, for which the mitochondrial superoxide stood at 1.3 ± 0.038.

`CNC(=O)c1c(F)cccc1Nc1nc(Nc2cc3c(cc2OC)CCN3C(=O)CN(C)C)nc2[nH]ccc12` showed a mitochondrial superoxide of 1.64 ± 0.015.

`CCC[C@H](NC(=O)/C(C#N)=C/c1cccc(Br)n1)c1ccccc1` [Degrasyn (WP1130)] came in with a mitochondrial superoxide of 1.48 ± 0.038.

`O=C(NCc1cccc(O)c1)Nc1nc(-c2ccncc2)cs1`: the mitochondrial superoxide is 1.64 ± 0.017.

As for `O=C(Cc1ccc(-c2ccc(OCCN3CCOCC3)cc2)cn1)NCc1ccccc1`, the mitochondrial superoxide was determined as 1.61 ± 0.11.

`CCCCCCCCc1ccc(CCC(N)(CO)CO)cc1` [Fingolimod (FTY720) HCl] showed a mitochondrial superoxide of 1.31 ± 0.038.

The molecule `O=C(NC1CCNCC1)c1n[nH]cc1NC(=O)c1c(Cl)cccc1Cl` came in with a mitochondrial superoxide of 1.3 ± 0.018.

Take `O=C1Nc2ccc(I)cc2C1=Cc1cc(Br)c(O)c(Br)c1`: the mitochondrial superoxide stood at 1.09 ± 0.014.

On to `C#Cc1cccc(Nc2ncnc3cc4c(cc23)OCCOCCOCCO4)c1` [Icotinib], for which the mitochondrial superoxide is 1.31 ± 0.02.

As for `Cc1cc(Nc2cc(CN3CCOCC3)c3nc(C)c(Cc4ccc(Cl)cc4F)n3n2)n[nH]1`, the mitochondrial superoxide was determined as 1.38 ± 0.035.

With `COc1ccc(CNC(=O)Nc2ncc([N+](=O)[O-])s2)cc1`, the mitochondrial superoxide was determined as 1.6 ± 0.096.

With `Cc1ccc(NC(=O)c2ccc(CN3CCN(C)CC3)cc2)cc1Nc1nc(-c2cccnc2)cs1` [Masitinib (AB1010)], the mitochondrial superoxide worked out at 1.72 ± 0.12.

`CNC(=O)c1ccc(-c2cnc3ncc(Cc4ccc5ncccc5c4)n3n2)cc1F` displayed a mitochondrial superoxide of 1.58 ± 0.14.

For `CC(C)(C)n1nc(-c2ccc(Cl)cc2)c2c(N)ncnc21`, the mitochondrial superoxide was 1.31 ± 0.079.

In the case of `Cc1cc([C@@H](C)Nc2ccccc2C(=O)O)c2nc(N3CCOCC3)cc(=O)n2c1`, the mitochondrial superoxide worked out at 1.21 ± 0.027.

As for `COc1cc2ncnc(Nc3ccc(O)c(Br)c3)c2cc1OC`, the mitochondrial superoxide is 1.07 ± 0.12.

As for `COc1ccc(-c2ccc3c(N4CCOC[C@@H]4C)nc(N4CCOC[C@@H]4C)nc3n2)cc1CO`, the mitochondrial superoxide was determined as 1.25 ± 0.025.

On to `COc1ccc(-c2ccc3c(N4CCOCC4)nc(N4C[C@@H](C)O[C@@H](C)C4)nc3n2)cc1CO`, for which the mitochondrial superoxide is 1.32 ± 0.068.

Regarding `CS(=O)(=O)CCNCc1ccc(-c2ccc3ncnc(Nc4ccc(OCc5cccc(F)c5)c(Cl)c4)c3c2)o1`, the mitochondrial superoxide worked out at 1.89 ± 0.18.

Turning to `C=CC(=O)Nc1cccc(Oc2nc(Nc3ccc(N4CCN(C)CC4)cc3OC)ncc2Cl)c1`, the mitochondrial superoxide is 1.68 ± 0.041.

In the case of `O=c1c(-c2ccc(O)cc2)coc2cc(O)cc(O)c12` [Genistein], the mitochondrial superoxide is 1.36 ± 0.15.

Consider `Cc1ccc(NC(=O)c2ccc(CN3CCN(C)CC3)cc2)cc1Nc1nccc(-c2cccnc2)n1` [Imatinib (STI571)], for which the mitochondrial superoxide worked out at 1.49 ± 0.12.

The molecule `CCCNC(=O)Nc1ccc(Oc2ncnc3cc(OC)c(OC)cc23)cc1Cl` returned a mitochondrial superoxide of 1.22 ± 0.024.

With `CCNC(=O)Nc1ccc(-c2nc3c(c(N4CCOC[C@@H]4C)n2)CCN(C2COC2)C3)cc1`, the mitochondrial superoxide stood at 1.68 ± 0.062.

The molecule `CCN1CCN(c2ccc(Nc3cc(N(C)C(=O)Nc4c(Cl)c(OC)cc(OC)c4Cl)ncn3)cc2)CC1` showed a mitochondrial superoxide of 1.35 ± 0.06.

The molecule `OCCn1cc(-c2ccc3c(c2)CC/C3=N\O)c(-c2ccncc2)n1` displayed a mitochondrial superoxide of 1.49 ± 0.02.

Regarding `O=C(Nc1cc(C(F)(F)F)cc(C(F)(F)F)c1)c1cc(Cl)ccc1O`, the mitochondrial superoxide was 1.01 ± 0.054.

As to `CC(C)(C)c1cnc(CSc2cnc(NC(=O)C3CCNCC3)s2)o1`, the mitochondrial superoxide was 1.5 ± 0.14.

As to `O=C1NC(=O)C(c2ccccc2[N+](=O)[O-])=C1Nc1ccc(O)c(Cl)c1`, the mitochondrial superoxide was 1.63 ± 0.063.

Take `N#CC1(c2ccc(NC(=O)c3cccnc3NCc3ccncc3)cc2)CCCC1` [Apatinib]: the mitochondrial superoxide was 1.36 ± 0.018.

For `COc1cc2c(Oc3ccc(NC(=O)C4(C(=O)Nc5ccc(F)cc5)CC4)cc3F)ccnc2cc1OCCCN1CCOCC1`, the mitochondrial superoxide is 1.48 ± 0.03.
